Nine molecules from PubChem BioAssay (Tox21) can be followed below.

Test [1] has as its target Aryl hydrocarbon receptor (Homo sapiens) (UniProt P35869). Put plainly: qHTS assay to identify small molecule that activate the aryl hydrocarbon receptor (AhR) signaling pathway (AID 743085). Also: nearly all actives have a fitted effect of over 15% in size. Also: potency is read from the fitted curve at half-maximal effect.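 As to activation: HG2L7.5c1 human HepG2 liver cells with stably integrated DRE-driven firefly reporter; series mostly up to about 70 µM.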 The essentials:
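Stably transfected human liver carcinoma cells (HG2L7.5c1; 20 DRE-firefly luciferase) were incubated 5 h, dosed, and kept 24 h at 37C. Agonism was scored from increased luciferase luminescence.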

Test [2] can be described thus: qHTS assay to identify small molecule that activate the aryl hydrocarbon receptor (AhR) signaling pathway - cell viability counter screen (AID 743086). Also: nearly all actives have a fitted effect of over 45% in size. Also: potency is read from the fitted curve at half-maximal effect. The essentials:
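HepG2-AhR-luc (HG2L7.5c1) cells, 4000/well, were preincubated 5 h at 37C, exposed to compound in qHTS format for 24 hr at 37C, then given CellTiter-Fluor for 30 min; viability was read as fluorescence in the reporter wells.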

For test [3], the target named is Peroxisome proliferator-activated receptor gamma (Homo sapiens) (UniProt P37231). Put plainly: qHTS assay to identify small molecule agonists of the peroxisome proliferator-activated receptor gamma (PPARg) signaling pathway (AID 743094; active = well fitted activation curve with a large enough effect in the signal ratio in the repeat runs, not every such curve was filed as active; the % refers to the signal ratio; also: potency is read from the fitted curve at half-maximal effect). The procedure, abridged: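 Following 5 h plating at 37C, PPARg-bla HEK293H cells receive compound or DMSO for 17 h; fluorescence intensity is recorded after LiveBLAzer B/G loading for 1 h at room temperature.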
Chain of Peroxisome proliferator-activated receptor gamma (Homo sapiens) (P37231 whole entry, looked up): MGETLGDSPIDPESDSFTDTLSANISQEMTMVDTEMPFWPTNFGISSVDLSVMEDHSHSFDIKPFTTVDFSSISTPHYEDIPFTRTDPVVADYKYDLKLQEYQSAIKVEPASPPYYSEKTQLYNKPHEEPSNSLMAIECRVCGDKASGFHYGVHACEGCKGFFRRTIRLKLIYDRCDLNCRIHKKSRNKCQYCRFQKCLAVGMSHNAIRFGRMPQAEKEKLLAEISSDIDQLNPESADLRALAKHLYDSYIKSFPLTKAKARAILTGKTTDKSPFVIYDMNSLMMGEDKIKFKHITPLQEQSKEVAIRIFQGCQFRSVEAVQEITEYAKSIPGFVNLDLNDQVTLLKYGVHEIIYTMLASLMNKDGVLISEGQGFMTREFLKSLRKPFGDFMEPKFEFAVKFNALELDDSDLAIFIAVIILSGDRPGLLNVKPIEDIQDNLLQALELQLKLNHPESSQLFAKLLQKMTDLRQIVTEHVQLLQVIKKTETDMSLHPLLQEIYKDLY
A general note: Quantitative high-throughput screening tests each substance at several concentrations.

Test [4] shares this target. Put plainly: qHTS assay to identify small molecule antagonists of the peroxisome proliferator-activated receptor gamma (PPARg) signaling pathway (AID 743191; calls by dose curve; also: nearly all actives have a fitted effect of over 30% in size; also: potency is read from the fitted curve at half-maximal effect). The procedure, abridged:
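GeneBLAzer PPARg UAS-bla HEK293H cells carrying a UAS-driven beta-lactamase reporter were plated at 3000 cells/well, preincubated 5 h at 37C, then given compound for 17 h at 37C; LiveBLAzer B/G FRET substrate was read after 1 h at room temperature.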

A short description of test [5]: qHTS assay to identify small molecule antagonists of the peroxisome proliferator-activated receptor gamma (PPARg) signaling pathway - cell viability counter screen (AID 743194). Also: nearly all actives have a fitted effect of over 55% in size. Also: potency is read from the fitted curve at half-maximal effect. The essentials: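 PPARg-UAS-bla HEK293H cells were plated, rested 5 h at 37 C, then treated with compounds plus rosiglitazone (50 nM final) for 17 h at 37 C; viability was then read by CellTiter-Glo luminescence after 30 min at room temperature.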

Test [6] in a line: qHTS assay for small molecule agonists of the antioxidant response element (ARE) signaling pathway - cell viability counter screen (AID 743203; calls by dose curve; also: nearly all actives have a fitted effect of over 55% in size; also: potency is read from the fitted curve at half-maximal effect). The essentials:
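Compounds in DMSO were pinned onto ARE-bla HepG2 cells plated 5 hrs earlier at 2,000 cells/well. Sixteen hours later at 37C/5% CO2, CellTiter-Glo was added and luminescence measured after 30 min at room temperature.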

The nature of test [7]: qHTS assay for small molecule activators of the heat shock response signaling pathway - cell viability counter screen (AID 743209). Also: nearly all actives have a fitted effect of over 50% in size. The procedure, abridged:
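Counter screen for cytotoxicity in HeLa HSE-bla reporter cells. Treatment was 5 h at 37 C; viability was detected by luminescent ATP assay (CellTiter-Glo) in the same wells as the beta-lactamase read.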

Test [8] is described as follows: qHTS assay for small molecule activators of the heat shock response signaling pathway (AID 743210; active = well fitted activation curve with a large enough effect in the signal ratio in the repeat runs, with a control signal flat, not every such curve was filed as active; the % refers to the signal ratio; also: series mostly up to about 63 µM). The essentials:
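HSE-bla HeLa cells (beta-lactamase reporter under heat shock response elements) were exposed to compounds for 5 h at 37 C, then loaded with LiveBLAzer B/G FRET substrate for 2.5 h at room temperature before fluorescence reading.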

Test [9] can be described thus: qHTS assay to identify small molecule antagonists of the peroxisome proliferator-activated receptor delta (PPARd) signaling pathway - cell viability counter screen (AID 743213). Also: nearly all actives have a fitted effect of over 50% in size. Also: potency is read from the fitted curve at half-maximal effect. The essentials:
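HEK293H cells with the PPARd UAS-bla reporter, co-treated 17 h at 37 C with compounds and L165041 (300 nM final), were lysed with CellTiter-Glo. Luminescence indicated viable cell content.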

Test [10] in a line: qHTS assay to identify small molecule agonists of the farnesoid-X-receptor (FXR) signaling pathway - cell viability counter screen (AID 743218). Also: nearly all actives have a fitted effect of over 45% in size. Also: potency is read from the fitted curve at half-maximal effect. The essentials:
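After 16 h at 37 C with test compounds, FXR-bla HEK 293T cells were given LiveBLAzer B/G substrate for 2 h at RT and then CellTiter-Glo; luminescence was taken after 30 min.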

The nature of test [11]: qHTS assay to identify small molecule antagonists of the farnesoid-X-receptor (FXR) signaling pathway - cell viability counter screen (AID 743221; active = well fitted cell-killing curve with a large enough effect in the repeat runs, not every such curve was filed as active; also: nearly all actives have a fitted effect of over 50% in size; also: potency is read from the fitted curve at half-maximal effect). The procedure, abridged:
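Here viability was scored by luminescence after CellTiter-Glo addition to wells already read for beta-lactamase. Prior treatment: compound plus CDCA (50 uM final), 16 h, 37 C, HEK 293T FXR-bla cells.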

The target of test [12] is Vitamin D3 receptor (Homo sapiens) (UniProt P11473). Put plainly: qHTS assay to identify small molecule agonists of the vitamin D receptor (VDR) signaling pathway (AID 743222; calls by dose curve). The procedure, abridged:
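VDR-bla cells were seeded, left 4 h, treated with compounds in DMSO for 16 h, incubated 2 h at RT with B/G FRET substrate, and read for fluorescence.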

A short description of test [13]: qHTS assay to identify small molecule agonists of the vitamin D receptor (VDR) signaling pathway - cell viability counter screen (AID 743224). Also: nearly all actives have a fitted effect of over 50% in size. Also: potency is read from the fitted curve at half-maximal effect. The essentials:
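Here cell health was gauged by luminescent ATP detection (CellTiter-Glo, 30 min RT) in VDR-bla cells that had been incubated with test compounds for 16 h at 37C and 5% CO2.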

The nature of test [14]: qHTS assay for small molecule agonists of the antioxidant response element (ARE) signaling pathway (AID 743202; active = well fitted activation curve with a large enough effect in the signal ratio in the repeat runs, not every such curve was filed as active; the % refers to the signal ratio; also: potency is read from the fitted curve at half-maximal effect). The essentials: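 Read-out: LiveBLAzer B/G FRET substrate fluorescence after 2 h at room temperature, following 16 h compound treatment at 37 C of HepG2 cells carrying an ARE-driven beta-lactamase reporter.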
Test [15] is described as follows: qHTS assay to identify small molecule agonists of the peroxisome proliferator-activated receptor delta (PPARd) signaling pathway - cell viability counter screen (AID 743211). Also: nearly all actives have a fitted effect of over 55% in size. Also: potency is read from the fitted curve at half-maximal effect. The essentials: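 In the same wells used for beta-lactamase reporter measurement, cytotoxicity is scored by CellTiter-Glo. HEK293H PPARd-bla cells receive compound for 17 h at 37C following a 5 h settling period.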

In test [16] the target is Peroxisome proliferator-activated receptor delta (Homo sapiens) (UniProt Q03181). Put plainly: qHTS assay to identify small molecule agonists of the peroxisome proliferator-activated receptor delta (PPARd) signaling pathway (AID 743212; calls by dose curve). The procedure, abridged:
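GeneBLAzer PPARd UAS-bla HEK293H cells (beta-lactamase reporter under UAS control), plated and rested 5 h at 37 C, then exposed to compounds in DMSO at 37 C; LiveBLAzer B/G FRET substrate added, 2 h room temperature, fluorescence read.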

Test [17] addresses Bile acid receptor (Homo sapiens) (UniProt Q96RI1). Put plainly: qHTS assay to identify small molecule antagonists of the farnesoid-X-receptor (FXR) signaling pathway (AID 743217; active = well fitted inhibition curve with a large enough effect in the signal ratio in the repeat runs, not every such curve was filed as active; the % refers to the signal ratio). The procedure, abridged: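 In this cell-based antagonist screen, inhibition of CDCA-driven (50 uM final) UAS-beta-lactamase expression in HEK 293T cells was measured by FRET fluorescence following 16 h compound exposure at 37 °C.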

The target is the same in test [18]. Put plainly: qHTS assay to identify small molecule agonists of the farnesoid-X-receptor (FXR) signaling pathway (AID 743220; active = well fitted activation curve with a large enough effect in the signal ratio in the repeat runs, not every such curve was filed as active; the % refers to the signal ratio). The procedure, abridged:
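Beta-lactamase reporter under UAS control in GeneBLAzer FXR HEK 293T cells (5000/well) measured with LiveBLAzer FRET substrate after 2 h at room temperature. Compound exposure lasted 16 h at 37C.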

Test [19] deals with Peroxisome proliferator-activated receptor delta (Homo sapiens) (UniProt Q03181). Put plainly: qHTS assay to identify small molecule antagonists of the peroxisome proliferator-activated receptor delta (PPARd) signaling pathway (AID 743215; active = well fitted inhibition curve with a large enough effect in the signal ratio in the repeat runs, not every such curve was filed as active; the % refers to the signal ratio;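 also: cells stimulated with agonist L165041 at 300 nM final during compound exposure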; also: potency is read from the fitted curve at half-maximal effect). The essentials:
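With L165041 present at 300 nM final, compounds were incubated 17 h at 37 C on PPARd UAS-bla HEK293H cells. A FRET-based beta-lactamase substrate was then applied for 2 h at room temperature and fluorescence intensity recorded.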

Test [20] addresses Vitamin D3 receptor (Homo sapiens) (UniProt P11473). Put plainly: qHTS assay to identify small molecule antagonists of the vitamin D receptor (VDR) signaling pathway (AID 743223; active = well fitted inhibition curve with a large enough effect in the signal ratio in the repeat runs, not every such curve was filed as active; the % refers to the signal ratio). The procedure, abridged:
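Inhibition of agonist-driven VDR signalling is scored in VDR-bla cells: 3 nM final 1alpha,25-dihydroxyvitamin D3 plus compound, 16 h at 37C, then beta-lactamase detection by FRET substrate fluorescence after 2 h.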

Several values for one entry are separate records, joined by “and”; a condition that tells them apart may be missing. Equal values may be shown once. Records with an inconclusive call do not appear. Some compounds were tested as several samples or in several runs, with calls that do not always agree. Activity calls are given as the source filed them. Unless noted, calls follow the shape of the dose curve; as a rule, active = well fitted curve in the direction sought with a large enough effect in the repeat runs; inconclusive = weak or mixed curves; inactive = no such curve, though single readings can be large; an effect the other way counts as inactive or inconclusive.

Chain of Bile acid receptor (Homo sapiens) (Q96RI1 whole entry, looked up): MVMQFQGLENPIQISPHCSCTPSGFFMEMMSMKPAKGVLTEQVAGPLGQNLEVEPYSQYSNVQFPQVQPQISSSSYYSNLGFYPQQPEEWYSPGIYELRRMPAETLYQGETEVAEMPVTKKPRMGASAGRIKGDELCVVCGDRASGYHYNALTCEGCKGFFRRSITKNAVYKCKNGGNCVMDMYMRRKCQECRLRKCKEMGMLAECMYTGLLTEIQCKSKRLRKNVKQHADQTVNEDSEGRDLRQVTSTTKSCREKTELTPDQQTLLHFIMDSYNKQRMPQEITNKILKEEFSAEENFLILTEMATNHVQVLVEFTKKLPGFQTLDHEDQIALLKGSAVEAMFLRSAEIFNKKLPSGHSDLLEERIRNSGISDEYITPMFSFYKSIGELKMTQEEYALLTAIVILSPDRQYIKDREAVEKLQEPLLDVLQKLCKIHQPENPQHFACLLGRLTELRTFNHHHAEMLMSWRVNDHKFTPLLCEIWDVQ
Chain of Vitamin D3 receptor (Homo sapiens) (P11473 whole entry, looked up): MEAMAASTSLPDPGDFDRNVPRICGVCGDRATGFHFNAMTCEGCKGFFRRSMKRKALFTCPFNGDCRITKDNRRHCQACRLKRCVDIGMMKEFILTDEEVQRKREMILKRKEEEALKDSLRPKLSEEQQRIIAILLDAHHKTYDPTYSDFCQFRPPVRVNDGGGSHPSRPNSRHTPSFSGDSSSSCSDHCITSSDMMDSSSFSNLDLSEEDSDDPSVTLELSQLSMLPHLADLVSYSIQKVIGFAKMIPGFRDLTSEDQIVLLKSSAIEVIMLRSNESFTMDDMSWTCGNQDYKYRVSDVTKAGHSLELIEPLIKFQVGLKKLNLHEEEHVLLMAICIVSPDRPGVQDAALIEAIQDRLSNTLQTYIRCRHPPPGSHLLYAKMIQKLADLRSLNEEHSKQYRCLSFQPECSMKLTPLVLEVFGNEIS
Chain of Aryl hydrocarbon receptor (Homo sapiens) (P35869 whole entry, looked up): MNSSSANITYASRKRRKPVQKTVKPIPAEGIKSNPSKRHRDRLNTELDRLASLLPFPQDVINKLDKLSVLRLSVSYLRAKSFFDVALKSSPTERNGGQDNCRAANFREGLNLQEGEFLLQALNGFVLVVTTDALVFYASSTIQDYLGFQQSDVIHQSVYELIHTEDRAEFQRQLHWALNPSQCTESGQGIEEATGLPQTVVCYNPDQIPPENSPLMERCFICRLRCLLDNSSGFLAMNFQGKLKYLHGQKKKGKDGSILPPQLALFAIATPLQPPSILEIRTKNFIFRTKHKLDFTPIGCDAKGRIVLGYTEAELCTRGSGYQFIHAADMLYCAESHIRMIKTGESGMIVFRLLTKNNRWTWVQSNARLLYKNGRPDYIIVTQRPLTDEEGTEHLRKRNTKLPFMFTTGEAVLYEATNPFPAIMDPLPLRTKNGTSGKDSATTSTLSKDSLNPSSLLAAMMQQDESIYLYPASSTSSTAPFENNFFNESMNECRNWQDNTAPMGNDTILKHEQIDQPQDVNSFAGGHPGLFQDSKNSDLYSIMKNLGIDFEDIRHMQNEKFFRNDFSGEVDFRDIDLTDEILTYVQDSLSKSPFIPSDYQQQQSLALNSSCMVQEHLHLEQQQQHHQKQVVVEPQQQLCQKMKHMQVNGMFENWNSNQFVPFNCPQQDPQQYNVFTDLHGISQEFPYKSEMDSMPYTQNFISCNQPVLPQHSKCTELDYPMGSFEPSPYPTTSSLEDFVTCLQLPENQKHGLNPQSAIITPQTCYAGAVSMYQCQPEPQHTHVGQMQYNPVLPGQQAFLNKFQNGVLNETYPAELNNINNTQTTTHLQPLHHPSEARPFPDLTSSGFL
Chain of Peroxisome proliferator-activated receptor delta (Homo sapiens) (Q03181 whole entry, looked up): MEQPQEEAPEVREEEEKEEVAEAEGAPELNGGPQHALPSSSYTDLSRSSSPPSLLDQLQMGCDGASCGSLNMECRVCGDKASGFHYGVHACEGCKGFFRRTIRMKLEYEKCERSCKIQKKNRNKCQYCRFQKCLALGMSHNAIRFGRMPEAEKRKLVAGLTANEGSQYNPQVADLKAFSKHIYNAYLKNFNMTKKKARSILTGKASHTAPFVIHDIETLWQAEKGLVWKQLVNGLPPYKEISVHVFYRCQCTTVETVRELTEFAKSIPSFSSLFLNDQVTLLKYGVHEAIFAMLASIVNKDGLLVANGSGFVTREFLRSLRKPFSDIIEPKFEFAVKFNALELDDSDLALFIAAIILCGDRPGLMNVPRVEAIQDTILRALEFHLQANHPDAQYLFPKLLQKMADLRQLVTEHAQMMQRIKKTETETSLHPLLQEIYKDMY

For the molecule `COC(=O)Nc1nc2ccc(S(=O)c3ccccc3)cc2[nH]1` (centres undefined), the Potency in test [1] was 3.76 µM (active) and 3.06 µM (active). The Potency result in [2], in test [3], in test [4], in test [5], in [6] and in test [7] was “inactive” throughout. Moreover, the Potency result in test [8], in test [9], in test [10], in test [11] and in test [13] was “inactive” each time. For the same molecule, the molecule was classed as inactive in [12].

For the molecule `C=C(C)C1CC=C(C)CC1` (centres undefined), the Potency result in test [1], in test [2], in test [5], in test [14], in [6] and in [7] was “inactive” each time. Moreover, the Potency entry in [8], in test [15], in test [9], in test [11] and in test [13] was “inactive” each time.

Consider `O=C(c1ccc(OCCN2CCCCC2)cc1)c1c(-c2ccc(O)cc2)sc2cc(O)ccc12`, for which the Potency entry in test [1], in test [7] and in test [8] was “inactive” throughout. Also, the Potency in test [2] was 21.1 µM (active) and 21.7 µM (active) and 19.3 µM (active); in [5], 55 µM (active) and 15.5 µM (active) and 26.6 µM (active); in [6], 61.2 µM (active) and 17.2 µM (active) and 29.8 µM (active); in test [15], 38.9 µM (active) and 12.3 µM (active) and 26.6 µM (active); in [9] it was 24.6 µM (active) and 8.71 µM (active) and 26.6 µM (active); in test [10], 49 µM (active) and 12.3 µM (active) and 23.7 µM (active). Besides, the Potency in [11] was 55 µM (active); in test [13], 55 µM (active) and 21.9 µM (active) and 33.5 µM (active).

As to `CC(C)OC(=O)C(C)(C)Oc1ccc(C(=O)c2ccc(Cl)cc2)cc1`, the Potency result in test [1], in [2], in test [5], in test [6], in test [7] and in test [8] was “inactive” throughout. Besides, the Potency entry in [17], in [10] and in test [11] was “inactive” throughout. Also, the Potency is 54.9 µM (active) in test [15]; 49 µM (active) and inactive in [9]; 13.8 µM (active) and inactive in test [13]. Besides, the result in test [16] and in [18] was inactive.

As to `c1ccc2sc(SSN3CCOCC3)nc2c1`, the Potency in test [1] was 30.6 µM (active); in test [3] it was 5.48 µM (active); in [15], 15.5 µM (active); in test [13], 19.5 µM (active) and 49 µM (active). The Potency entry in test [2], in [5], in [7], in test [9], in [17] and in test [11] was “inactive” each time. In addition, the result in test [18] was inactive.

Take `OCCO`: the Potency result in test [2], in test [3], in test [4], in [5], in test [6] and in test [7] was “inactive” each time. The Potency result in [8], in test [15], in test [9], in test [19], in test [17] and in test [10] was “inactive” throughout. For the same molecule, the Potency result in test [11] and in test [13] was “inactive” each time. Further, the outcome in [16], in test [18] and in [20] was inactive.

`COc1cccc2c1C(=O)c1c(O)c3c(c(O)c1C2=O)C[C@@](O)(C(=O)CO)C[C@@H]3O[C@H]1C[C@H](N)[C@H](O)[C@H](C)O1`: the Potency entry was “inactive and 3.85 µM (active)” in test [2]; 2.37 µM (active) in [4]; 0.266 µM (active) in test [14]; 13.7 µM (active) and 5.31 µM (active) in test [6]; 1.55 µM (active) and 2.98 µM (active) in test [19]. Moreover, the Potency result in test [3], in test [5], in test [15], in [9], in test [10] and in test [11] was “inactive” throughout. In addition, the Potency result in test [13] is “inactive”.

For the molecule `CCCCC(CC)COP(=O)(OCC(CC)CCCC)OCC(CC)CCCC` (centres undefined), the Potency result in test [2], in test [3], in [4], in test [5], in [14] and in [6] was “inactive” each time. Moreover, the Potency entry in [7], in [8], in test [15], in test [9], in [19] and in test [17] was “inactive” each time. In addition, the Potency result in test [10], in test [11] and in test [13] was “inactive” throughout. Further, the molecule was called inactive in [16] and in test [18].

On to `CCC(C)CO` (centres undefined), for which the Potency result in test [2], in [3], in test [4], in test [5], in [6] and in [7] was “inactive” each time. In addition, the Potency entry in test [8], in test [15], in test [9], in [19], in test [17] and in test [10] was “inactive” throughout. In addition, the Potency entry in test [11] and in test [13] was “inactive” in each case. Also, the molecule was classed as inactive in [16], in test [18], in test [12] and in test [20].
